# Measured values reported in article PMC4336329 (PLoS ONE, 2015).
# In all, about 310,000 compounds went through this assay and about 2,200 (0.71%) showed an effect of 50% or more. The effect is printed as a negative number. What follows is part of a selection rich in strong results, with near analogues and random picks from the rest.
# Target: human ether-à-go-go-related gene (hERG) potassium channel (human, UniProt Q12809)
# Test: primary screen, population patch clamp on CHO cells stably expressing hERG; higher = less effect of the substance
# human ether-à-go-go-related gene (hERG) potassium channel, sequence (Q12809 whole entry, looked up): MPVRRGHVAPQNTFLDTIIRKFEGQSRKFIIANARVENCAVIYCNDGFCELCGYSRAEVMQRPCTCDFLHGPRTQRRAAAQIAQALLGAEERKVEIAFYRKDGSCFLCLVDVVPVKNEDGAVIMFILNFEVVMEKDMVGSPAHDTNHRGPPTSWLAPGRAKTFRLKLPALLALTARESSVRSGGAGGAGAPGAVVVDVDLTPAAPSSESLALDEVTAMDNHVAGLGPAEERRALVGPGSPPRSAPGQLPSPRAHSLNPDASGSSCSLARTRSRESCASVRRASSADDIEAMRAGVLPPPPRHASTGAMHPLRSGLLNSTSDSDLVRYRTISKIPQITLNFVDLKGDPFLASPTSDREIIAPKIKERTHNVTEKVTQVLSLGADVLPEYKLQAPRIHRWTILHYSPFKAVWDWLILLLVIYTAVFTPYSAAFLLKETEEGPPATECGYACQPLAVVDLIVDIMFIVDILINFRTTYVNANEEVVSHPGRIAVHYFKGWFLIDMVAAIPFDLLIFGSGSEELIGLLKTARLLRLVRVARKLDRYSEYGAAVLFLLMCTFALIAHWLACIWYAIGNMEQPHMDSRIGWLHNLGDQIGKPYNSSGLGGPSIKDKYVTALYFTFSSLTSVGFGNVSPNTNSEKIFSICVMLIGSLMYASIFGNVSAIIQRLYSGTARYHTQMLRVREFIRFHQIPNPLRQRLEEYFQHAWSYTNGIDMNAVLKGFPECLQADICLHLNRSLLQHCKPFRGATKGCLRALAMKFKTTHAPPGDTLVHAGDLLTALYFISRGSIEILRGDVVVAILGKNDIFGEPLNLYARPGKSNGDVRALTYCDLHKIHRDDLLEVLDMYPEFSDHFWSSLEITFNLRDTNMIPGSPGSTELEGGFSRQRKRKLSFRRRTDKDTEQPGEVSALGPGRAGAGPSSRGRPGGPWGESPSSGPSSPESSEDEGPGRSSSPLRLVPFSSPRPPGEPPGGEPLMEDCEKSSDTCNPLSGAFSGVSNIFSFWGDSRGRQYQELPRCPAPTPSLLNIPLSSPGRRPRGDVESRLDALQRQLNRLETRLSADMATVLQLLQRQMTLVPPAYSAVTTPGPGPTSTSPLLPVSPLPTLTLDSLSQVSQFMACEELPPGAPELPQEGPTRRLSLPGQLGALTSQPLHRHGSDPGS
row,SMILES,"hERG current change (%, negative = inhibition) at 1uM [%]"
1,COc1ccc(OCC(O)CN2CCN(CC(O)COc3ccc(OC)cc3)CC2)cc1 (stereo not drawn),3.29
2,C/C=C/c1ccc(OCCCCNCc2ccco2)c(OC)c1.O=C(O)C(=O)O,-62.6
3,CC1CC(C)CN(S(=O)(=O)c2ccc(Oc3ccc([N+](=O)[O-])cc3)cc2)C1 (stereo not drawn),14.4
4,CN1CCN(c2ccccc2NC(=O)c2cc(Br)ccc2Cl)CC1,-53.1
5,COc1ccc(-c2cc(C(=O)N3CCN(C(=O)c4ccco4)CC3)[nH]n2)cc1,-12.7
6,CCOc1ccc(NC(=O)CN(C)C(=O)c2ccc(COc3ccccc3)cc2)cc1OCC,4.94
7,O=C(NCc1ccco1)C1CCN(c2nc3ccccc3n2Cc2ccccc2F)CC1,-62.8
8,OCCC1CN(Cc2cccc(-c3ccco3)c2)CCN1Cc1ccsc1 (stereo not drawn),-17.3
9,Cc1ccc2[nH]c3c(=O)n(CCCN4CCN(C)CC4)cnc3c2c1,-12.6
10,O=C(N/C(=C\c1ccc([N+](=O)[O-])cc1)C(=O)N1CCCCC1)c1ccco1,-41.5
11,Nc1ccccc1-[n+]1c(-c2ccccc2)cc(-c2ccccc2)cc1-c1ccccc1.[O-][Cl+3]([O-])([O-])[O-],0.0928
12,CCCCOc1ccc(CSc2nnc(C)n2N)cc1[N+](=O)[O-],-2.42
13,COc1cccc(OCc2cc(C(=O)NCc3cnc4ccccn34)no2)c1,3.98
14,Cc1ccc(N2CCN(c3ncccc3[N+](=O)[O-])CC2)c(C)c1,17.2
15,O=C(c1cccc(C(F)(F)F)c1)N1CCCC1,8.42
16,CCCCCCN1C2=NCCCN2c2ccccc21.Cl,-73.7
17,Cc1cccn2c(=O)c3cc(C(=O)NCCc4ccccc4)c(=N)n(CCCn4ccnc4)c3nc12,-61.3
18,N#CCCn1cc(C(=O)Nc2ccc(F)cc2)c(-c2ccc([N+](=O)[O-])cc2)n1,6.48
19,CC1CCCCC1NC(=O)Cn1cccc1C(=O)c1ccccc1 (stereo not drawn),14
20,CCC(C)C1C(C#N)=C(N)Oc2n[nH]c(C)c21 (stereo not drawn),14.1
21,CCC1CCC(N2CCN(c3ccc(F)cc3)CC2)CC1 (stereo not drawn),-2.92

row,SMILES,"hERG current change (%, negative = inhibition) at 1uM [%]"
1,COC(=O)c1sc(S(=O)(=O)N2CCC(C(N)=O)CC2)c(C(=O)OC)c1C,-10.8
2,CC(Cc1ccccc1Sc1ccc(O)cc1)N(C)C.CCO.Cl (stereo not drawn),-73.1
3,Cc1ccc2c(c1)nnn2C1CCN(CC(=O)c2ccc(Cl)cc2)CC1,-6.32
4,COc1cccc(CN2CCCC(C(=O)Nc3ccc(-c4cscn4)cc3)C2)c1 (stereo not drawn),-10.8
5,O=C1CSC2(CCCCC2)N1CCO,12.4
6,Cc1ccc(Cn2c(SCC(=O)N(C)C3CCS(=O)(=O)C3)nc3ccccc3c2=O)cc1 (stereo not drawn),-41.9
7,Cc1nc2ccccc2n1C1CCN(CC(=O)NCc2ccc(F)cc2)CC1,-23.3
8,O=C(Cc1ccccc1)N1CCN(C/C=C/c2ccccc2)CC1,-6.02
9,COc1ccc(NC(=O)C2CCC(C)(C(=O)O)C2(C)C)cc1 (stereo not drawn),11.1
10,O=[N+]([O-])c1ccc(CS(=O)(=O)N2CCN(c3ccccc3)CC2)cc1,-3.45
11,Cc1cccc(NC(=O)CN2CCN(C(=O)C(C)Oc3ccc(C#N)cc3)CC2)c1C (stereo not drawn),-54.7
12,Cc1ccc(N(CC(O)CN2CCOCC2)S(=O)(=O)c2ccc([N+](=O)[O-])cc2)cc1 (stereo not drawn),-49.1
13,CC(=O)Nc1ccc(CNc2ncnc3ccc(-c4c(C)noc4C)cc23)cc1,11.5
14,O=C(C1COc2ccccc2O1)N1CCN(c2ccc(F)cc2)CC1 (stereo not drawn),-9.29
15,Cl.Clc1ccc(CN2C3=NCCN3c3ccccc32)cc1,-40.4
16,Cc1ccc(S(=O)(=O)NCc2ccc(C(=O)NCCCN3CCN(C)CC3)cc2)cc1,13.4
17,N#Cc1c(NC(=O)CCCN2C(=O)c3ccccc3C2=O)oc(-c2ccccc2)c1-c1ccccc1,-0.65
18,C=CCNC(=O)NS(=O)(=O)c1ccc(C)cc1,16.6
19,Cc1cc(C(=O)N2CCN(c3ccc([N+](=O)[O-])cc3)CC2)no1,-36
20,COc1ccccc1N1CCN(S(=O)(=O)c2ccc(-c3cnc(C4CC4)o3)cc2)CC1,14
21,O=c1c2c3c(sc2nc2n1CCCCC2)CCC3,10.9
